AF4-AF9 inh – inhibitors of human MLL-AF4/AF9 interaction | P42568 | AlphaScreen, biotin-AF4 peptide binding to FLAG-AF9 | inhibition, % at 10 µM | actives 0.47% (n = 350,000) | AID 651704;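 active = every replicate reaching a set inhibition limit, whatever the replicate mean, cut at about 25% in these data; inconclusive = mean inhibition reaches that limit but some replicates miss it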
GSIS activator – primary screen for activators of insulin secretion dependent on glucose, INS-1E cells, GLuc reporter luminescence; INS-1E GLuc reporter insulin secretion, 2-3 h; activation, % at 16.6 µM; actives 0.61% (n = 370,000); AID 743287;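 active = lowest replicate activation of at least 40%, so every replicate reaches that level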
dFosB act – activators of mouse delta FosB homodimer; P13346; purified delta FosB, TAMRA-CDK5 oligo fluorescence polarization; percent of positive-control signal above neutral wells; activation, % at 25 µM; actives 0.99% (n = 340,000);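 active = mean activation above about 17%, with every replicate also reaching it, limit read from the data, passing the limit was not always enough; inconclusive = only one of the two conditions met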
Target sequence (P13346 whole entry, looked up): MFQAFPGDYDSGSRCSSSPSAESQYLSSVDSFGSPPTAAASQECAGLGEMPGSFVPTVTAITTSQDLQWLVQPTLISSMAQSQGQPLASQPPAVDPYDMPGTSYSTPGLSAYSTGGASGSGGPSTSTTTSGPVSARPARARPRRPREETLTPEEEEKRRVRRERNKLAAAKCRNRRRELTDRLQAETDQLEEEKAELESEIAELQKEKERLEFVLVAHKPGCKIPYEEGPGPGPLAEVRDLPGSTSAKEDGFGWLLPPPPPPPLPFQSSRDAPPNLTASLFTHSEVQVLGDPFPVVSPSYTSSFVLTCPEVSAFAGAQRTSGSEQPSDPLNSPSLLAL
RAD52 anneal inh – inhibitors of human RAD52 DNA annealing. inhibition, % at 18.7 µM. recombinant RAD52 DNA annealing, FRET fluorescence. actives 0.46% (n = 360,000). P43351;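 active = every replicate showing at least 50% inhibition; inconclusive = mean inhibition at least 50% but not in every replicate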
Target sequence (P43351 whole entry, looked up): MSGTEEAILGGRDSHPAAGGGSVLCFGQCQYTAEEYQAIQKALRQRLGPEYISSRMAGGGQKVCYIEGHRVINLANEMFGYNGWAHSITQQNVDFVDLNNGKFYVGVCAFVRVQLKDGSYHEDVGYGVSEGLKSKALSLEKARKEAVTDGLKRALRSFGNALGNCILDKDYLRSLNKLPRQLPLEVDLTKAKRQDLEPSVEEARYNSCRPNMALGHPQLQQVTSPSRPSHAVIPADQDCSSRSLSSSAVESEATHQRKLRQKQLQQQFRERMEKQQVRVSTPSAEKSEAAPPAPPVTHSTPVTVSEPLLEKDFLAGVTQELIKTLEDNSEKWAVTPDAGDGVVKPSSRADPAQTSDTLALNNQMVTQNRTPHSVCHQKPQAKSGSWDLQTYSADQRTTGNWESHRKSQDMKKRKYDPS
DENV2 CPE – inhibitors of DENV2 cytopathic effect; DENV2-infected cells, cytopathic effect rescue, plate reader; CPE inhibition, % at 9.99 µM; actives 1.7% (n = 350,000); AID 651640; in the data active = CPE inhibition above about 20%, passing the limit was not always enough; inconclusive = no clear call, values can overlap the other calls; tested in BHK-21 cells
RAD54 branch – blocks human RAD54 Holliday junction branch migration; AID 602329; inhibition, % at 10.4 µM; FAM/BHQ fluorescence; actives 0.14% (n = 360,000);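 active = mean normalized replicate activity at least 40 and at least half of replicates scoring 40 or more; inconclusive = only one of the two criteria met; inactive = mean below 40 and under half of replicates reaching 40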;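 also: inhibitors cause a drop in the FAM fluorescence signal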
Of the large screens only hits and unclear results are named; the others gave an inactive call; ! = a repeat was not active. Shown are actives, neighbours in structure and some others; about 3.1% of the full set was active somewhere.

COc1ccc(-c2cnc(N)nc2-c2ccc(OC)cc2)cc1	GSIS activator 52
CN(C)C(=O)c1cccc(-c2ccc(C3[C@H]4CNC[C@@H]3N4C(=O)Nc3cccc(Cl)c3)cc2)c1 (stereo partly specified)	none (no result: dFosB act, RAD54 branch)
NCc1csc(NC(=O)Nc2cccc(Cl)c2)n1	DENV2 CPE 25.4 (no result: dFosB act)
COc1ccc(S(=O)(=O)N(C)c2ccc(C(=O)N3CCOCC3)cc2)cc1OC	none (no result: RAD54 branch)
C[C@H]1CN([C@@H](C)CO)C(=O)c2cc(C3=CCCCC3)cnc2O[C@@H]1CN(C)Cc1ccccc1F	none (no result: dFosB act)
CC(C)(C)OC(=O)CNC(=O)c1[nH]cnc1C(=O)Nc1ccc(CNC(=O)OC(C)(C)C)cc1	none (no result: GSIS activator)
O=C(NCCCCNC(=O)c1cccnc1Cl)c1cccnc1Cl	DENV2 CPE 69
Cc1cccc(-c2ccc(C3[C@@H]4CN(C(=O)Nc5ccc(F)cc5)C[C@H]3N4)cc2)c1 (stereo partly specified)	RAD52 anneal inh 60.3! (no result: dFosB act, RAD54 branch)
Cc1cc(NC(=O)c2cc(-c3cccc(Cl)c3)on2)no1	GSIS activator 125 (no result: AF4-AF9 inh, RAD52 anneal inh, DENV2 CPE)
COc1ccc(NC(=O)N(C)C[C@H]2Oc3ccc(NC(=O)c4ccncc4)cc3C(=O)N([C@H](C)CO)C[C@H]2C)cc1	none (no result: dFosB act)
C[C@H]1CCCCO[C@@H](CN(C)Cc2ccc(C(F)(F)F)cc2)[C@@H](C)CN([C@@H](C)CO)C(=O)c2cc(NS(=O)(=O)c3ccc(F)cc3)ccc2O1	none (no result: dFosB act)
C[C@@H]1CN([C@H](C)CO)C(=O)c2cc(NC(=O)c3ccncc3)ccc2O[C@@H](C)CCCCO[C@H]1CN(C)C	DENV2 CPE 84.6 (no result: dFosB act)
CCCNC(=O)Nc1ccc2c(c1)C(=O)N(C)[C@@H]1CC[C@@H](CC(=O)NCCCN(C)C)O[C@@H]1CO2	none (no result: dFosB act)
Cc1noc(C)c1S(=O)(=O)Nc1ccc2c(c1)CC(=O)N([C@H](C)CO)C[C@@H](C)[C@H](CN(C)Cc1ccccc1)O2	DENV2 CPE 22 (no result: dFosB act)
C[C@H](CO)N1C[C@H](C)[C@@H](CN(C)Cc2ccc(Oc3ccccc3)cc2)Oc2c(NC(=O)Nc3ccc(C(F)(F)F)cc3)cccc2C1=O	DENV2 CPE 24 (no result: dFosB act)
O=S(=O)(N[C@H]1CC[C@@H](CCn2cc(-c3ccc(F)cc3)nn2)O[C@@H]1CO)c1ccccc1F	none (no result: dFosB act)
COC(=O)N1C(=O)[C@](c2ccc(Cl)cc2)(C(C)C)N1C(=O)OC	DENV2 CPE 50
CC(C)(C)CN1CCNC[C@H]1Cc1cccc2ccccc12	none
COc1ccc(CCNC2CC(=O)N(C3CCCCC3)C2=O)cc1OC (stereo unspecified)	DENV2 CPE 26.5
COc1ccc(S(=O)(=O)N(C)C[C@H]2OCCCC[C@@H](C)Oc3ccc(NS(=O)(=O)c4cccs4)cc3C(=O)N([C@@H](C)CO)C[C@@H]2C)cc1	none (no result: dFosB act)
CC(=O)c1c(C)oc2ccc(NS(=O)(=O)c3ccc(F)cc3C)cc12	GSIS activator 223
CN1CCN(C(=O)C[C@H]2CC[C@@H](NC(=O)c3ccc4c(c3)OCO4)[C@@H](CO)O2)CC1	none (no result: dFosB act)
COc1ccc(NC(=O)Nc2cccc3c2O[C@@H](CN(C)Cc2ccc(C(F)(F)F)cc2)[C@@H](C)CN([C@@H](C)CO)C3=O)cc1	RAD52 anneal inh 87 (no result: dFosB act)
COc1ccc(O)c(/C=N/NC(=O)CCC(=O)Nc2ccc(C)cc2)c1	none
Cc1ccc(Cn2c(SCC(=O)Nc3cc(C)on3)nc3ccccc3c2=O)cc1	dFosB act 65 (no result: AF4-AF9 inh, GSIS activator, RAD52 anneal inh, DENV2 CPE)
COc1ccc(OC)c(CN2C(=O)CN(S(C)(=O)=O)CC2(C)C(=O)NCc2ccccc2)c1 (stereo unspecified)	DENV2 CPE 32.4 (no result: AF4-AF9 inh, dFosB act, RAD54 branch)
CCOC(=O)c1[nH]c2ccccc2c1N=CN(C)C	none (no result: AF4-AF9 inh, GSIS activator, RAD52 anneal inh, DENV2 CPE, RAD54 branch)
CC(C)NC(=O)N1[C@@H]2CN(C)C[C@H]1C2c1ccc(Br)cc1 (stereo partly specified)	none (no result: AF4-AF9 inh, dFosB act, RAD52 anneal inh, DENV2 CPE, RAD54 branch)
Cn1cc(C=C2C(=O)OC3(CCCCC3)OC2=O)c2ccccc21	AF4-AF9 inh 25.7 (no result: GSIS activator)
O=C(CCN1CCCCC1)NCC[C@H]1CC[C@H](NC(=O)C2CCC2)[C@H](CO)O1	none (no result: dFosB act)
O=C1NC(c2ccccc2)c2c(-c3ccccc3)n[nH]c21 (stereo unspecified)	GSIS activator 54 (no result: AF4-AF9 inh, dFosB act, RAD54 branch)
Cc1ccc(S(=O)(=O)NNC(=O)c2cccc(O)c2)cc1	AF4-AF9 inh 48 (no result: RAD54 branch)
O=C(c1cccc(F)c1)N1CC2(C1)[C@@H](c1ccccc1)[C@@H](CO)N2Cc1ccccn1	none (no result: dFosB act, RAD54 branch)
COc1ccc(S(=O)(=O)Nc2ccc3c(c2)CC(=O)N([C@H](C)CO)C[C@@H](C)[C@@H](CN(C)S(C)(=O)=O)O3)cc1	none (no result: dFosB act)
C[C@H](CO)N1C[C@H](C)[C@H](CN(C)C(=O)CCCN(C)C)OCCCC[C@H](C)Oc2ccc(NS(=O)(=O)c3ccc(Cl)cc3)cc2C1=O	DENV2 CPE 41 (no result: dFosB act)
COc1ccc(-c2cc(=O)oc3cc(OC(C)C(=O)NC(Cc4c[nH]c5ccc(O)cc45)C(=O)O)ccc23)cc1 (stereo unspecified)	DENV2 CPE inconclusive
NS(=O)(=O)c1ccc(N/N=C2/CCCCC2C2CCCCC2)c([N+](=O)[O-])c1 (stereo unspecified)	AF4-AF9 inh 30.0 (no result: GSIS activator, RAD54 branch)
Cc1cccc(-c2ccc(C3[C@@H]4CN(C(=O)Nc5ccccc5)C[C@H]3N4)cc2)c1 (stereo partly specified)	none (no result: AF4-AF9 inh, dFosB act, RAD52 anneal inh, RAD54 branch)
C[C@H](CO)N1C[C@H](C)[C@@H](CN(C)Cc2ccccc2)Oc2ccc(NC(=O)Nc3ccc(C(F)(F)F)cc3)cc2CC1=O	RAD52 anneal inh 54 (no result: dFosB act)
CC(C)CC#Cc1ccc2c(c1)O[C@H](CN(C)Cc1ccncc1)[C@@H](C)CN([C@@H](C)CO)S2(=O)=O	none (no result: dFosB act)
C[C@@H]1CN([C@@H](C)CO)C(=O)c2cc(NC(=O)c3ccncc3)ccc2O[C@@H](C)CCCCO[C@@H]1CN(C)C(=O)NC1CCCCC1	none (no result: dFosB act)
S=C(NCc1ccccc1)Nc1ccc2cn[nH]c2c1	GSIS activator 40.1
CCCN(C)C[C@@H]1Oc2cc(C#Cc3ccccc3OC)ccc2S(=O)(=O)N([C@H](C)CO)C[C@@H]1C	none (no result: dFosB act)
Cc1cc(F)ccc1-c1cc(C(=O)NCc2ccco2)[nH]n1	DENV2 CPE 57 (no result: GSIS activator, dFosB act)
O=C(Oc1cccc(/C=N/Nc2nc(N3CCOCC3)nc(N3CCOCC3)n2)c1)c1ccco1	none (no result: AF4-AF9 inh, GSIS activator, RAD52 anneal inh, DENV2 CPE)
CCCc1cc(C(=O)N2CCN(C(c3ccccc3)c3ccccc3)CC2)no1	AF4-AF9 inh 50
CC(C)CC#Cc1cnc2c(c1)C(=O)N([C@H](C)CO)C[C@@H](C)[C@H](CN(C)C(=O)C1CCOCC1)O2	DENV2 CPE 38 (no result: dFosB act)
COCCNC(=O)C[C@H]1C[C@@H]2c3cc(NC(=O)Nc4ccc(OC)cc4)ccc3O[C@@H]2[C@H](CO)O1	DENV2 CPE inconclusive (no result: dFosB act)
CN1C(=O)c2cc(NC(=O)c3ccno3)ccc2OC[C@H]2O[C@@H](CC(=O)NC3Cc4ccccc4C3)CC[C@@H]21	DENV2 CPE 53 (no result: dFosB act)
CCN(C[C@@H]1N[C@H](CO)[C@H]1c1ccccc1)C(=O)c1ccncc1	DENV2 CPE 25.7 (no result: dFosB act)
CC(=O)N(Cc1cc2cc(C)c(C)cc2n2nnnc12)CC1COCCO1 (stereo unspecified)	GSIS activator 63 (no result: AF4-AF9 inh, RAD52 anneal inh, DENV2 CPE, RAD54 branch)
Cc1noc(C)c1NC(=O)N(C)C[C@H]1Oc2ccc(NC(=O)NC3CCCCC3)cc2CC(=O)N([C@H](C)CO)C[C@H]1C	DENV2 CPE 22 (no result: dFosB act)
Cc1cccc(C(=O)N2CCc3cc(-c4csc(NC(=O)CN5CCCC5)n4)ccc32)c1	dFosB act 37

Screens as filed in PubChem.
